Assay results from PubChem BioAssay (EPA / NIEHS).
Active and inactive are the calls of the source. Rule for the calls: active = hit-call score of the fitted dose curve at least 0.9, where 1 is the maximum; inactive = score below 0.9.

Experiment: Tanguay_ZF_120hpf_MO24: Oregon State University Tanguay Lab 24 Hour Post-fertilization zebrafish Assay for Mortality (AID 2284389)
Procedure: Tanguay_ZF_120hpf is a whole embryo, multiplexed endpoint assay using zebrafish larvae exposed for 120 hours post fertilization on a 96-well plate.Tanguay_ZF_120hpf_MO24 is one of one assay component(s) measured or calculated from the Tanguay_ZF_120hpf assay. It is designed to make measurements of zebrafish development as detected with brightfield microscopy of developing zebrafish embryos.Data from the assay component Tanguay_ZF_120hpf_MO24 was analyzed into 1 assay endpoints. This assay endpoint, Tanguay_ZF_120hpf_MO24, was analyzed in the positive analysis fitting direction relative to DMSO as the negative control and baseline of activity. Using a type of viability reporter, gain-of-signal activity can be used to understand changes in developmentals as they relate to the whole embryo. To generalize the intended target to other relatable targets, this assay endpoint is annotated to the zebrafish development intended target family, where the subfamily is embryonic mortality.
Zebrafish husbandry: Tropical 5D wild-type adult zebrafish were housed in at an approximate density of 1000 per 100 gallon tank at the Sinnhuber Aquatic Research Laboratory, Oregon State University, Corvallis, OR. Each tank was kept at standard laboratory conditions of 28C on a 14-h light/10-h dark photoperiod in fish water consisting of reverse osmosis water supplemented with a commercially available salt (Instant Ocean). Spawning funnels were placed into the tanks the night prior, and embryos were collected and staged. To increase bioavailability, the chorion was enzymatically removed using pronase (63.6mg/ml, >/= 3.5U/mg, Sigma-Aldrich: P5147) at 4 hours post fertilization (hpf) using a custom automated dechorionator.Chemical exposures: Six hpf dechorionated embryos were placed 1 embryo per well in a 96-well plate prefilled with 90 ul of EM using automated embryo placement systems (AEPS). Ten microliters of each row of dilution plate 2 was added to 2 exposure plates. The final DMSO concentration used was 0.64% (vol/vol). Thirty-two embryos were also exposed to 5uM trimethyltin chloride (positive control). Plates were sealed to prevent evaporation and foil covered to reduce light exposure and kept in a 28C incubator. Embryos were statically exposed until 120 hpf. At 24 hpf, embryos were assessed for photomotor response using a custom photomotor response analysis tool (PRAT) and for developmental toxicity endpoints (MO24: mortality at 24 hpf, DP: developmental progression, SM: spontaneous movement, and NC: notochord distortion). At 120 hpf, locomotor activity was measured using Viewpoint Zebralab and assessed for 13 endpoints. Zebrafish acquisition and analysis program (ZAAP), a custom program designed to inventory, acquire, and manage zebrafish data, was used to collect developmental endpoints as either present or absent (i.e., binary responses were recorded). If mortality occurred for an embryo (at either 24 or 120 hpf), the non-mortality endpoints were not measured.

SMILES | outcome | AC50
O=C(O)C=CC(F)(C(F)(F)F)C(F)(F)F | inactive | 
O=C(O)C(F)(F)C(F)(F)C(=O)O | inactive | 
OCC(F)(F)OC(F)(F)C(F)(F)OC(F)(F)C(F)(F)OC(F)(F)CO |  | 64.9 µM (active)
FC(F)(F)C(F)(C(F)(F)F)C(F)(F)C(F)(F)CC1CO1 (centres undefined) | inactive | 
O=C(O)C(F)(OC(F)(F)C(F)(F)C(F)(F)F)C(F)(F)F (centres undefined) | inactive | 
O=C(O)C(F)(F)OC(F)(F)C(F)(F)OC(F)(F)C(=O)O | inactive | 
COC(=O)C(F)(F)C(F)(F)OC(F)(C(F)(F)F)C(F)(F)OC(F)=C(F)F (centres undefined) |  | 21.4 µM (active)
O=S(=O)(F)C(F)(F)C(F)(F)C(F)(F)C(F)(F)C(F)(F)C(F)(F)C(F)(F)C(F)(F)F | inactive | 
OCC(F)(F)OC(F)(F)C(F)(F)OC(F)(F)CO | inactive | 
C=CC(=O)OCC(F)(F)C(F)F | inactive | 
NC(=O)C(F)(F)C(F)(F)F | inactive | 
O=C(O)C(F)(F)OC(F)(F)C(F)(F)OC(F)(F)F | inactive | 
CC(O)C(F)(F)C(F)(F)F (centres undefined) | inactive | 
OCC(F)(F)OC(F)(F)C(F)(F)OC(F)(F)C(F)(F)OC(F)(F)F | inactive | 
